Source: PubChem BioAssay (NCI)
“And” between values parts separate entries of the source, which are not always exact repeats. Equal entries are not always repeated. Compounds without any hit were thinned out: in the full panel of roughly 79,000, 15% have a hit. No stated cut-off is given here; in the data, active means growth inhibition above about 70%; inactive means the rest.

Columns and labels:
[1] = NCI Yeast Anticancer Drug Screen. Data for the rad50 strain (AID 155);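 further: 0% = growth of vehicle-only cultures of the same strain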; settings: S. cerevisiae rad50 strain growth inhibition, stronger effect = higher value; at 50.0 µM unless noted
How it was run: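 Compounds were tested on a yeast strain with an engineered DNA damage repair alteration; the reported value is growth inhibition normalised to vehicle treatment.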

[2] = NCI Yeast Anticancer Drug Screen. Data for the mec2-1 strain (AID 157); settings: S. cerevisiae mec2-1 strain, stronger effect = higher value; at 50.0 µM unless noted
How it was run: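 Each compound was tested on mec2-1 yeast, a strain altered in DNA damage repair or cell cycle control. Growth inhibition is reported relative to vehicle.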

[3] = NCI Yeast Anticancer Drug Screen. Data for the sgs1 mgt1 strain (AID 161);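 further: 0% = growth of cultures given vehicle only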; settings: S. cerevisiae sgs1 mgt1 strain, stronger effect = higher value; at 50.0 µM unless noted
How it was run: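 Read-out: growth inhibition vs vehicle controls. Cells: mutant yeast strain deficient in DNA damage repair.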

[4] = NCI Yeast Anticancer Drug Screen. Data for the cln2 rad14 strain (AID 165);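 further: 0% = growth equal to vehicle treated cultures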; settings: S. cerevisiae cln2 rad14 strain, stronger effect = higher value; at 50.0 µM unless noted
How it was run: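 Test compounds were added to cln2 rad14 yeast cultures; inhibition of growth was then determined by comparison with vehicle treatment.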

[5] = NCI Yeast Anticancer Drug Screen. Data for the bub3 strain (AID 167); settings: S. cerevisiae bub3 mutant strain, stronger effect = higher value; at 50.0 µM unless noted
How it was run: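 Growth of a checkpoint-deficient yeast mutant is measured after compound exposure. Values represent inhibition relative to vehicle.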

[6] = NCI Yeast Anticancer Drug Screen. Data for the mlh1 rad18 strain (AID 175); settings: S. cerevisiae mlh1 rad18 strain growth inhibition, stronger effect = higher value; at 50.0 µM unless noted
How it was run: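 Inhibition values reflect reduced growth of mutant yeast versus vehicle-treated controls following compound exposure; the mutations affect DNA damage repair.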

Measured: growth inhibition

Oc1ccc(C(Cc2ccccc2)NCc2ccccc2)cc1 (stereo not given)
inactive: [1] -8.15% | [2] 14.6% | [3] 15.7% | [4] -12.6% | [5] 5.25% | [6] 17.9%

CC(C)(C)C(=O)OCC1CCC(n2cnc3c(=O)[nH]c(N)nc32)O1 (stereo not given)
inactive: [1] 34.3% | [2] 2.3% | [3] -3.65% | [4] 3.05% | [5] -2.25% | [6] 25.7%

CN(C)c1ccc(Cc2ccc(N(C)C)cc2N)cc1
inactive: [1] -0.85% | [2] 2.2% | [3] 2.75% | [4] 10.1% | [5] -25.2% | [6] -4.05%

CCOC(=O)c1ccc(Cn2c(C)cc(=O)n(Cc3ccc(C(=O)OCC)cc3)c2=O)cc1
inactive: [1] 0.25% | [2] -14.1% | [3] -9.9% | [4] -27.6% | [5] 4.05% | [6] -7.7%

O=C(NC(Cc1ccc(I)cc1)C(=O)O)c1ccc(Br)cc1 (stereo not given)
inactive: [1] -4.3% | [2] -5.65% | [3] 2.8% | [4] 12.1% | [5] -9.4% | [6] -0.9%

O=C(CCl)Oc1ccc(C(=O)O)cc1
inactive: [1] -1.1% | [2] -3.55% | [3] -1.8% | [4] -3.65% | [5] 0.85% | [6] -6.7%

C#CC(=O)CCC
inactive: [1] 26.6% | [2] -5.8% | [3] -4.7% | [4] -1.1% | [5] 32.5% | [6] 15.6%

O=C(OCc1ccccc1)C1CCN1C(c1ccccc1)c1ccccc1 (stereo not given)
inactive: [1] 7.85% | [2] 13.5% | [3] 5.5% | [4] -25.6% | [5] 11.2% | [6] -7.8%

Cn1c2ccccc2c2nnc(NCCCO)nc21
inactive: [1] 18.9% | [2] 21.7% | [3] 18.8% | [4] 43.3% | [5] 25% | [6] 11.2%

CCc1cc(N(C)C)ccc1N=Nc1ccc([N+](=O)[O-])cc1
inactive: [1] 43.8% | [2] 9.65% | [3] 13.5% | [4] -26.1% | [5] 9.1% | [6] 28.9%

COc1ccc(C2c3c(ccc4ccccc34)Oc3ccc4ccccc4c32)cc1
inactive: [1] -8.05% | [2] -23.6% | [3] 7.5% | [4] 6.85% | [5] 2.85% | [6] -8.45%

C[C@@]1(O)C2CC3CC1(c1ccccc1)CC(/C3=N/O)/C2=N\O (stereo not given in full)
inactive: [1] -14.3% | [2] -17.6% | [3] -1.8% | [4] 26.2% | [5] -16.7% | [6] 8.3%

CCC1CC(=O)c2ccccc2O1 (stereo not given)
inactive: [1] 0.65% | [2] 9.55% | [3] -20.4% | [4] -2.55% | [5] 5.4% | [6] 0.4%

O=C(O)C1=Cc2ccccc2OC1
inactive: [1] 2.7% | [2] -19.9% | [3] -5.55% | [4] -27.2% | [5] -28.6% | [6] -4.7%

Cc1cn(C2CC(O)C(CO)O2)c(=O)nc1N1CCSCC1 (stereo not given)
inactive: [1] 2.5% | [2] -7.05% | [3] -2.6% | [4] -32.8% | [5] -12% | [6] -8.8%

CCCC(=O)NC1CCCCC1
inactive: [1] -22.2% | [2] 8.05% | [3] -26.9% | [4] 26.5% | [5] -24.1% | [6] -23.1%

CCCCCCCCCOc1ccc(C=Nc2ccc(C)cc2)cc1
inactive: [1] -4.3% | [2] 7.8% | [3] -2.55% | [4] -18.9% | [5] -10.9% | [6] -4.65%

CC(C)(Oc1ccc(C(=O)c2ccc(Cl)cc2)cc1Cl)C(=O)N1CCN(c2ccccc2)CC1
inactive: [1] 2% | [2] -46.1% | [3] -0.85% | [4] -55% | [5] -9.2% | [6] -5.9%

Nc1nc(NCCO)c(NC=O)c(=O)[nH]1
inactive: [1] -11.6% | [2] 6% | [3] -2.6% | [4] -34.4% | [5] -13.8% | [6] -1.35%

ClCCOCCOc1ccc(C2CCCCC2)cc1
inactive: [1] 12.9% and -1.65% | [2] 11.9% and -0.75% | [3] 56% and -3.65% | [4] 24.1% and -10.8% | [5] 28.2% and 31.4% | [6] 13.8% and 9.05%
